Mtb hypoxia rep = Mtb hypoxia fluorescent reporter inhibition. fluorescence inhibition, % (concentration not given with the values). M. tuberculosis hypoxia-regulated fluorescent reporter, fluorescence. 0.1% of 300,000 active; in the data active = fluorescence inhibition mostly above about 23%, no sharp cut-off; inactive = mostly below about 17%
PfHsp40 rescue = restores yeast growth despite PfHsp40 toxicity; 0.68% of 340,000 active; AID 504582; growth rescue, % at 12.5 µM; S. cerevisiae expressing PfHsp40, growth rescue, ATP luminescence; in the data active = growth rescue above about 28%, passing the limit was not always enough;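 note: yeast W303a lacking pdr1 and pdr3 grown in galactose medium; growth measured after three days at 30 °C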
ugtP null kill = growth inhibition of S. aureus ugtP deletion strain. S. aureus RN4220 ugtP deletion, OD600 growth, 16 h. AID 1259309. 0.54% of 330,000 active. growth inhibition, % (concentration not given with the values); in the data active = growth inhibition above about 68%
MazF activator = activators of E. coli MazEF toxin-antitoxin RNase; 0.32% of 350,000 active; activation, % at 20 µM; FAM/BHQ RNA-DNA oligo cleavage fluorescence, 5 h; in the data active = activation above about 50%
Target sequence (P0AE70 whole entry, looked up): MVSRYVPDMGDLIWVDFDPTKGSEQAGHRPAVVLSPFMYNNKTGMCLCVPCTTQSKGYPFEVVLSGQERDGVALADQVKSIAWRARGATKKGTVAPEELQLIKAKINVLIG
Sa RN4220 lethal = kills Staphylococcus aureus RN4220. inhibition, % (no concentration beside the values). S. aureus RN4220 growth, OD600, 16 h. 0.33% of 330,000 active; in the data active = inhibition above about 85%
TcdB inh = TcdB glycohydrolase inhibition | AID 652162 | TcdB glycohydrolase enzymatic assay, plate reader | 0.24% of 350,000 active | inhibition, % at 9.99 µM; in the data active = inhibition above about 10%
Large screens that a line does not name were inactive. An excerpt weighted towards active compounds, which were near 1.3% of everything screened.

Cc1ccc(C)c(S(=O)(=O)N2CCN(Cc3ccc(O)c4ncccc34)CC2)c1	PfHsp40 rescue 322.8
S=C(Nc1ccc(Cl)cc1)c1nc2ccccc2s1	none (no result: Mtb hypoxia rep, TcdB inh)
CCCCNC(=O)C1CCN(S(=O)(=O)c2c(C)noc2/C=C\c2ccc(OC)cc2)CC1	TcdB inh 85
Cc1ccc(N(C)C)cc1	none (no result: Mtb hypoxia rep, PfHsp40 rescue, ugtP null kill, MazF activator, Sa RN4220 lethal)
CCOC(=O)C1C2COc3ccccc3C2N2C(=O)c3cc(Cl)ccc3NC(=O)[C@@]12C (some centres not stated)	none (no result: PfHsp40 rescue, MazF activator, TcdB inh)
COCCNC(=O)C[C@H]1CC[C@H](NC(=O)NC2CCCC2)[C@@H](CO)O1	none (no result: Mtb hypoxia rep, PfHsp40 rescue, ugtP null kill, MazF activator, Sa RN4220 lethal)
COc1cccc(NC(=O)C(=O)NN=C(C)CC(=O)Nc2ccc(NC(C)=O)cc2)c1	none (no result: PfHsp40 rescue, MazF activator, TcdB inh)
C=C1CCN(C(Cc2ccccc2)C(=O)NCCC(C)C)S(=O)(=O)c2ccccc21 (configuration not stated)	none (no result: PfHsp40 rescue, MazF activator, TcdB inh)
O=C(c1ccccn1)N1CC2(C1)[C@H](c1ccccc1)[C@H](CO)N2C(=O)C1CCC1	none (no result: Mtb hypoxia rep, PfHsp40 rescue, ugtP null kill, MazF activator, Sa RN4220 lethal)
COc1ccc(-c2cn3cc(C)ccc3n2)cc1F	TcdB inh 20.2
O=C(C[C@@H]1CC[C@@H]2[C@H](COC[C@@H](O)CN2Cc2cccc(C(F)(F)F)c2)O1)NCc1ccc(F)cc1	none (no result: Mtb hypoxia rep, PfHsp40 rescue, ugtP null kill, MazF activator, Sa RN4220 lethal)
O=C(CN1C(=O)NC2(CCCc3ccccc32)C1=O)NCc1cccs1 (configuration not stated)	TcdB inh 15.0
O=C1NC(=S)/C(=C\c2ccc(-c3ccccc3Cl)o2)S1	ugtP null kill 95, Sa RN4220 lethal 97 (no result: TcdB inh)
O=C(Nc1ccc(Cl)cc1)/C(=C/c1cccc(O)c1)c1nc2ccccc2s1	ugtP null kill 89
COc1ccc2nc(N3C(=O)CNC3=S)sc2c1	PfHsp40 rescue 32 (no result: Mtb hypoxia rep, ugtP null kill, Sa RN4220 lethal)
O=C(CC1N=C(Cc2ccccc2)NNC1=O)NN=Cc1ccc([N+](=O)[O-])cc1 (configuration not stated)	none (no result: PfHsp40 rescue, MazF activator, TcdB inh)
O=C(COC(=O)c1ccccc1SCC(=O)N1CCCC1)NC1CCCCC1	none
O=C(CNC(=O)c1cccnc1)NN=Cc1cc(Br)c(O)c(Br)c1	none (no result: PfHsp40 rescue, MazF activator, TcdB inh)
Cc1ccccc1C(=O)NC(=S)Nc1ccccc1N1CCCC1	ugtP null kill 85
O=C1C2C(C(=O)N1N=Cc1cc([N+](=O)[O-])c(O)cc1O)C1C=CC2C12CC2 (configuration not stated)	none (no result: PfHsp40 rescue, MazF activator, TcdB inh)
Cc1ccc(/C=C2/NC(=O)N(Cc3ccccc3F)C2=O)s1	MazF activator 85.8 (no result: TcdB inh)
CN(C)CCCOC(=O)C1c2ccccc2Oc2ccccc21	PfHsp40 rescue 43.6 (no result: Mtb hypoxia rep, TcdB inh)
COc1ccc(S(=O)(=O)NC2CC3CCC2C3)cc1 (configuration not stated)	PfHsp40 rescue 95
O=C(O)/C(=C\c1ccc(F)cc1)c1ccc(-c2ccccc2)cc1	PfHsp40 rescue 512
CC1SCC(=NOCc2c(Cl)cccc2Cl)CS1 (configuration not stated)	PfHsp40 rescue 59
CCCN(C)C[C@H]1OCCCC[C@@H](C)Oc2ccc(NS(=O)(=O)c3c(C)noc3C)cc2C(=O)N([C@@H](C)CO)C[C@H]1C	none (no result: Mtb hypoxia rep, PfHsp40 rescue, ugtP null kill, MazF activator, Sa RN4220 lethal)
Nc1ccc(-c2nc3ccc(N)cc3o2)cc1	TcdB inh 10.6 (no result: Mtb hypoxia rep)
Cc1cccc(CCNC(=O)CN(C)S(=O)(=O)c2cnc[nH]2)c1	PfHsp40 rescue 70.3 (no result: TcdB inh)
Cc1[nH]cnc1C(=O)NN=Cc1ccc([N+](=O)[O-])s1	ugtP null kill 100.5, Sa RN4220 lethal 100.5 (no result: PfHsp40 rescue, MazF activator, TcdB inh)
COc1ccc(OC)c2c1C(=O)C(Cl)=C(Cl)C2=O	PfHsp40 rescue 613 (no result: Mtb hypoxia rep, ugtP null kill, Sa RN4220 lethal)
CC(=O)N(N=C1Sc2ccccc2C1=O)c1ccccc1C	none (no result: Mtb hypoxia rep, PfHsp40 rescue, MazF activator, TcdB inh)
CC(CC(=O)Nc1ccccn1)=NNC(=O)c1ccccc1	none (no result: PfHsp40 rescue, MazF activator, TcdB inh)
COCC(=O)Nc1ccc2c(c1)OC[C@H](C)N(C(=O)c1cccnc1)C[C@@H](C)[C@@H](OC)CN(C)C2=O	none (no result: Mtb hypoxia rep, PfHsp40 rescue, ugtP null kill, MazF activator, Sa RN4220 lethal)
Cc1ccc(S(=O)(=O)N(C)C[C@@H]2Oc3ncc(Br)cc3C(=O)N([C@@H](C)CO)C[C@H]2C)cc1	none (no result: Mtb hypoxia rep, PfHsp40 rescue, ugtP null kill, MazF activator, Sa RN4220 lethal)
COc1ccc(CN2CCN(C(c3ccc(F)cc3)c3ccc(F)cc3)CC2)c(OC)c1OC	PfHsp40 rescue 39
O=C(COc1ccc(Cl)cc1Cl)NN=CCCc1ccccc1	none (no result: PfHsp40 rescue, MazF activator, TcdB inh)
Cc1ccc(/C=C(\NC(=O)c2ccccc2)C(=O)N2CCCCC2)cc1	none
Cc1ccccc1-c1cnc2c(c1)C(=O)N([C@H](C)CO)C[C@H](C)[C@H](CN(C)C(=O)c1cccnc1)O2	none (no result: Mtb hypoxia rep, PfHsp40 rescue, ugtP null kill, MazF activator, Sa RN4220 lethal)
O=[N+]([O-])c1ccccc1S(=O)(=O)NC1CC2CCC1C2 (configuration not stated)	none
O=C1N/C(=C/c2cccs2)C(=O)N1Cc1ccccc1F	none
C[C@@H]1CN([C@@H](C)CO)S(=O)(=O)c2ccc(C#C[C@@H](C)O)cc2O[C@H]1CN(C)CC1CCCC1	none (no result: Mtb hypoxia rep, PfHsp40 rescue, ugtP null kill, MazF activator, Sa RN4220 lethal)
O=C(NCC12CC3CC(CC(C3)C1)C2)c1nc2ncccn2n1	MazF activator 96 (no result: TcdB inh)
CCCC#Cc1cnc2c(c1)C(=O)N([C@@H](C)CO)C[C@H](C)[C@H](CN(C)C(=O)Nc1cc(F)ccc1F)O2	none (no result: Mtb hypoxia rep, PfHsp40 rescue, ugtP null kill, MazF activator, Sa RN4220 lethal)
O=C(Nc1ccc(Cl)cc1)c1cc2c(cc1O)[nH]c1ccccc12	ugtP null kill 97.9, Sa RN4220 lethal 95.0
Cc1onc(-c2c(Cl)cccc2Cl)c1COC(=O)c1ccc(Cl)cc1	ugtP null kill 88.6
COC(=O)C1N2C(=O)C(NC(=O)COc3ccccc3)C2SC1(C)C (configuration not stated)	ugtP null kill 101, Sa RN4220 lethal 101 (no result: PfHsp40 rescue, MazF activator, TcdB inh)
CC(CC(=O)Nc1ccc2c(c1)OCCO2)=NNC(=O)COc1ccc(Cl)c(C)c1	none (no result: PfHsp40 rescue, MazF activator, TcdB inh)
C/C(CC(=O)Nc1ccccn1)=N\NC(=O)c1ccccc1O	PfHsp40 rescue 234.2 (no result: Mtb hypoxia rep, ugtP null kill, Sa RN4220 lethal)
